Among the data in PubChem BioAssay (NCI) are growth values, retold here.

Test systems include NCI-H23 lung; NCI-H226 lung; NCI-H322M lung; HOP-62 NSCLC; HOP-92 NSCLC; NCI-H522 lung; A549/ATCC NSCLC; 786-0 renal; COLO 205 colon; DU-145 prostate; K-562 leukemia; MDA-MB-231 breast; RXF 393 renal; SF-268 CNS; SF-295 CNS; SF-539 CNS; UACC-257 melanoma; M14 melanoma; MALME-3M melanoma; NCI-H460 lung.
What all share (assay): NCI-60 one-dose screen, 48 h (100 = growth as untreated, 0 = no growth, -100 = all killed)
Holding throughout (details): 10 µM unless noted

The structures appear in SMILES notation. The panel holds about 83,000 compounds, 20% with a hit somewhere; the sample as a whole holds those more often.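 Step 1: grow cells in 96-well plates. Step 2: add test compound at a single concentration. Step 3: incubate 48 h. Step 4: record percent growth.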 Unmarked numbers belong to inactive results. Active and inactive are the calls of the source. The calls were made as follows: active = growth percent below 10; inactive = the rest.

For the compound `COc1ccc(Cn2cc3c(c2-c2cc(OC)c(OC)c(OC)c2)CCc2cnoc2-3)cc1`, the growth is 22.8% in the assay on NCI-H23 lung; 19.8% in the assay with NCI-H226 lung; 35.8% in the assay with NCI-H322M lung; 64.2% in the assay with HOP-62 NSCLC; 77.1% with HOP-92 NSCLC; 24.7% with NCI-H522 lung. The growth with A549/ATCC NSCLC is 25.2%; in the assay on 786-0 renal, 36.3%; in the assay with COLO 205 colon it was -27.7% (active); in the assay on DU-145 prostate it was 20.2%; in the assay with K-562 leukemia it was 14.6%; in the assay on MDA-MB-231 breast it was 14%. Besides, the growth with RXF 393 renal is 17.1%; in the assay on SF-268 CNS it was 40.9%; in the assay with SF-295 CNS, 1.12% (active); in the assay on SF-539 CNS, 2.64% (active); with UACC-257 melanoma, 67.6%; with M14 melanoma, 7.62% (active).

Consider `COC(OC)c1ccccc1`, for which the growth is 105% in the assay with NCI-H23 lung; 108% in the assay with NCI-H226 lung; 103% in the assay with NCI-H322M lung; 99.3% in the assay on HOP-62 NSCLC; 79.6% in the assay on HOP-92 NSCLC; 101% in the assay with NCI-H522 lung. For the same compound, the growth in the assay with A549/ATCC NSCLC is 103%; with 786-0 renal, 95%; in the assay on COLO 205 colon it was 107%; in the assay with DU-145 prostate it was 110%; in the assay on K-562 leukemia, 108%; in the assay on MALME-3M melanoma, 99.7%. The growth is 97% with MDA-MB-231 breast; 101% in the assay with RXF 393 renal; 104% with SF-268 CNS; 112% with SF-295 CNS; 102% in the assay on SF-539 CNS; 92.2% in the assay on UACC-257 melanoma. In addition, in the assay on M14 melanoma, the growth was 101%.

On to `COc1ccc(CCNC2=CC(=O)CCC2)cc1OC`, for which the growth was 92.5% in the assay on NCI-H23 lung; 95% in the assay with NCI-H226 lung; 110% in the assay on NCI-H322M lung; 104% in the assay with HOP-62 NSCLC; 92.8% with HOP-92 NSCLC; 102% in the assay on NCI-H522 lung. The growth in the assay on A549/ATCC NSCLC was 105%; in the assay on 786-0 renal, 107%; in the assay on COLO 205 colon it was 103%; with DU-145 prostate it was 124%; in the assay on K-562 leukemia, 95.3%; in the assay on MALME-3M melanoma, 92.2%. Moreover, the growth in the assay on MDA-MB-231 breast is 104%; in the assay on RXF 393 renal it was 119%; in the assay with SF-268 CNS, 104%; in the assay on SF-295 CNS it was 104%; with SF-539 CNS it was 106%; in the assay with UACC-257 melanoma, 117%. For the same compound, in the assay with M14 melanoma, the growth is 104%.

As for `CC[N+](CC)=c1cc2oc3cc(N(C)C)ccc3nc-2cc1C`, the growth in the assay with NCI-H23 lung was 8.14% (active); in the assay with NCI-H226 lung it was 79%; in the assay with NCI-H322M lung, -28.4% (active); in the assay with HOP-62 NSCLC it was 18.3%; in the assay on HOP-92 NSCLC, 63.9%; with NCI-H522 lung it was -43.8% (active). The growth in the assay on A549/ATCC NSCLC was 36.5%; with 786-0 renal, 70.4%; in the assay with COLO 205 colon, -9.82% (active); in the assay with DU-145 prostate it was 73.8%; with K-562 leukemia, 55.2%; in the assay on MALME-3M melanoma it was -25.5% (active). Besides, the growth is 8.42% (active) with MDA-MB-231 breast; 81.7% in the assay with RXF 393 renal; 2.86% (active) in the assay on SF-268 CNS; 17.7% in the assay with SF-295 CNS; 22.2% with SF-539 CNS; -28% (active) in the assay on UACC-257 melanoma. The growth in the assay on M14 melanoma was 18.2%.

Take `COC(=O)[C@]12CC[C@@H](C)[C@H](C)[C@@H]1C1=CC[C@@H]3[C@@]4(C)C(C=O)=C[C@@](C)(COC(=O)c5ccco5)[C@@H]4[C@H](O)C[C@@]3(C)[C@]1(C)CC2`: the growth with NCI-H23 lung is -13.5% (active); in the assay on NCI-H226 lung, -41.5% (active); in the assay on NCI-H322M lung, 33.1%; in the assay with HOP-62 NSCLC, -7.36% (active); in the assay with NCI-H460 lung it was -59.6% (active); with NCI-H522 lung, -47.9% (active). The growth was 7.92% (active) with A549/ATCC NSCLC; -22.9% (active) with 786-0 renal; -78.6% (active) in the assay on COLO 205 colon; -74.3% (active) in the assay with DU-145 prostate; 2.92% (active) with K-562 leukemia; -63.6% (active) in the assay with MALME-3M melanoma. Also, the growth is -47.4% (active) with MDA-MB-231 breast; -63% (active) in the assay on RXF 393 renal; 2.92% (active) in the assay on SF-268 CNS; -76.2% (active) with SF-295 CNS; -62.6% (active) with SF-539 CNS; -23.3% (active) in the assay with M14 melanoma.

In the case of `COc1cc(-c2nn(-c3cccc(NC(=O)c4ccc(Cl)c(C(F)(F)F)c4)c3)cc2-c2ccncc2)ccc1Cl`, the growth in the assay on NCI-H23 lung was 58.9%; with NCI-H226 lung it was 56.3%; in the assay with NCI-H322M lung, 84.9%; in the assay on HOP-62 NSCLC, 53%; with NCI-H460 lung, 25.3%; with NCI-H522 lung, 1.5% (active). For the same compound, the growth was 23.3% in the assay with A549/ATCC NSCLC; 59.5% in the assay on 786-0 renal; 69.4% in the assay with COLO 205 colon; 65.4% in the assay with DU-145 prostate; 8.65% (active) in the assay on K-562 leukemia; 16.8% in the assay with MALME-3M melanoma. Also, the growth is 25.8% with MDA-MB-231 breast; -0.403% (active) with RXF 393 renal; 46.7% with SF-268 CNS; 33% in the assay on SF-539 CNS; 23.5% in the assay with UACC-257 melanoma; 26.2% in the assay with M14 melanoma.

`CC(=O)c1cc2c(N)c(C(=O)Nc3cccc4c3OCCO4)sc2nc1C`: the growth in the assay on NCI-H23 lung was 96%; in the assay with NCI-H226 lung, 88.9%; with NCI-H322M lung, 100%; with HOP-62 NSCLC it was 80.7%; in the assay with HOP-92 NSCLC it was 99.2%; in the assay on NCI-H522 lung, 67.7%. The growth in the assay on A549/ATCC NSCLC is 71.4%; in the assay with 786-0 renal, 97.9%; in the assay on COLO 205 colon, 86.6%; in the assay with DU-145 prostate, 104%; in the assay on K-562 leukemia, 74.7%; in the assay on MALME-3M melanoma, 101%. Also, the growth was 100% in the assay with MDA-MB-231 breast; 99.2% with RXF 393 renal; 96.3% with SF-268 CNS; 92.8% in the assay on SF-295 CNS; 100% in the assay with SF-539 CNS; 99.5% in the assay on UACC-257 melanoma. In the assay with M14 melanoma, the growth was 94.4%.

Consider `O=[N+]([O-])c1cccc(-c2nc3sccn3c2-c2ccnc(NCCCNS(=O)(=O)c3ccc(C(F)(F)F)cc3)n2)c1`, for which the growth in the assay with NCI-H23 lung is 29.7%; with NCI-H226 lung, 23.8%; in the assay with NCI-H322M lung, 63.1%; with HOP-62 NSCLC it was 50%; in the assay with HOP-92 NSCLC, 53%; in the assay on NCI-H522 lung, 20.8%. The growth in the assay on A549/ATCC NSCLC is 31.3%; in the assay on 786-0 renal, 51.8%; with COLO 205 colon it was 24.7%; with DU-145 prostate, 47.3%; in the assay with K-562 leukemia, 20.6%; in the assay with MALME-3M melanoma, 30.5%. Moreover, the growth in the assay on MDA-MB-231 breast was 57.3%; in the assay with RXF 393 renal, 55.6%; in the assay on SF-268 CNS, 38.1%; in the assay on SF-295 CNS, 27.2%; in the assay on SF-539 CNS it was 70.9%; in the assay on UACC-257 melanoma, 37.4%. Besides, the growth in the assay with M14 melanoma is 27.7%.
